In the library only some 10% were active in any assay of this set; here they are far more common.
PTEN del growth – growth suppression of PTEN-null HCT116, primary screen, cell-based, CellTiter-Glo; viability, % at 10 µM; AID 827, 2007; hit rate 1.2% among 140,000; HCT116 PTEN-null viability, 60 h; hits give low values;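 active = viability at or below a set limit, 4 SD under the median of all tested compounds, cut at about 3.7% in these data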;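 also: PTEN knockout HCT116 line with beta catenin targeted HCT116 as companion control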
Lmaj promast – Leishmania major promastigote growth inhibition, primary screen. Leishmania major promastigotes, resazurin fluorescence viability. inhibition, % at 10 µM. hit rate 9% among 200,000. AID 1063, 2008; in the data active = inhibition above about 50%;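 also: promastigotes grown with compound for 44 hours at 28 °C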
p97 inhibitor – inhibitors of human p97 ATPase, primary screen, biochemical. recombinant p97 ATPase, Kinase-Glo ATP luminescence, 3 h. hit rate 0.42% among 220,000. inhibition, % at 8 µM. Transitional endoplasmic reticulum ATPase (Homo sapiens), P55072; in the data active = inhibition above about 15%;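 also: 0% = DMSO vehicle and 100% = wells lacking enzyme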
INS promoter inh – inhibitors of insulin promoter-driven GFP, primary screen, imaging, TRM-6 cells (human fetal islet line), eGFP reporter, cell count. hit rate 0.9% among 130,000. reporter expression induced with tamoxifen. AID 1273, 2008. inhibition, % at 2 µM;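 active = inhibition above the mean plus 3 SD, with well images judged a real hit on visual review, cut at about 60% in these data, passing the limit was not always enough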
ROMK primary – ROMK potassium channel modulators, primary screen, cell-based, thallium flux, MLSMR library; ATP-sensitive inward rectifier potassium channel 1 (Homo sapiens), P48048; Tet-inducible ROMK, thallium flux fluorescence; actives lie on both sides; B-score at 10 µM; hit rate 2% among 130,000; AID 1918, 2009;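 active = signal ratio slope over the read window, or its plate-corrected B-score, at least 3 SD from the plate mean, either direction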;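 also: B-score of the F/F0 ratio slope over 7 to 12 s after thallium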
Target sequence (P48048 whole entry, looked up): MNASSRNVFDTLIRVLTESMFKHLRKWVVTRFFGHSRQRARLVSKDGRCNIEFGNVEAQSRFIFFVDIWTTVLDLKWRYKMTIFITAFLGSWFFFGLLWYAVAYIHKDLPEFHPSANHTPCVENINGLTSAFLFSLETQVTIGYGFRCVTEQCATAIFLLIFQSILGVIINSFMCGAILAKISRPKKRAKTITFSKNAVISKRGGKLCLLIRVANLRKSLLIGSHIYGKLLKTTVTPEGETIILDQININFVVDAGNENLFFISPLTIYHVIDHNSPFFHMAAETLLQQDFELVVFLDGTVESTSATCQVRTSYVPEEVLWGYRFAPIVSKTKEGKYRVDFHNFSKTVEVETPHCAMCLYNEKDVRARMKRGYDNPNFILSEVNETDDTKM
HCT116 bCat-KO – primary screen for growth suppressors in beta-catenin knockout HCT116 cells (colon tumor, human); viability, % at 10 µM; HCT116 beta-catenin knockout viability, CellTiter-Glo, 60 h; hits give low values; hit rate 1.5% among 140,000;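 active = viability at or under a set limit, the compound median less 4 SD, cut at about 6% in these data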;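 also: 0% = Hyamine 1622 control at 20 µM and 100% = untreated cell control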
* = called active by the depositor; . = not tested or not shown.

SMILES | PTEN del growth | Lmaj promast | p97 inhibitor | INS promoter inh | ROMK primary | HCT116 bCat-KO
CCc1ccc(NC(=O)CSc2nc3cc(C(=O)OC)ccc3c(=O)n2Cc2ccco2)cc1 | 104.7 | 3.7 | -1.3 | . | 0.0564 | 92.9
CCOC(=O)C1CCCN(Cc2ccccc2OCC)C1 (stereo unspecified) | 76.8 | 13.1 | 3.7 | 36.4 | . | 92.1
N#CC(c1ccccc1)(c1ncc(C(F)(F)F)cc1Cl)N1CCOCC1 (stereo unspecified) | 100.6 | -1.2 | 0.1 | 37.5 | . | 98.7
CCOC(=O)CCC(=O)Nc1ccc([N+](=O)[O-])cc1C | . | 3.2 | 6.1 | . | -0.0601 | .
Cc1ccc(S(=O)(=O)Nc2c(C)[nH]c(=O)[nH]c2=O)cc1C | 93.2 | -5.1 | 6.7 | 29.4 | -0.0503 | 95.3
O=C(COC(=O)Cc1ccc(Cl)cc1)Nc1c(F)cccc1F | . | -8.9 | 4.1 | -36.4 | -0.274 | .
CCOC(=O)C1CCCN(Cc2ccccc2C)C1 (stereo unspecified) | 82.4 | -6.0 | 2.1 | 14.8 | -0.777 | 77.3
NC(=O)C1=C[C@@H](C2CCCCC2)C[C@@H](OCCCCO)O1 | . | -5.7 | 3.3 | . | . | .
COc1ccc2oc3cc(C)[n+]([O-])c(-c4ccc(Cl)cc4)c3c2c1 | 53.3 | 14.0 | -7.5 | -35.7 | -0.0187 | 44.0
CCC(C)/C(C)=N/NC(=O)c1ccc(COc2ccc(Cl)c(C)c2)cc1 (stereo unspecified) | 70.6 | 0.3 | 2.3 | 0.0 | -0.248 | 73.5
O=C(COC(=O)Cc1ccc(Cl)cc1Cl)NCCC1=CCCCC1 | 98.8 | 53.6* | -5.4 | 18.9 | 0.932 | 90.1
CC(C)CNCC1OCc2ccccc2CO1 | . | . | 2.0 | . | 0.0379 | .
COc1cc(/C=N/NC(=O)c2ccc(N(C)S(=O)(=O)c3ccccc3)cc2)cc(OC)c1OC | 70.6 | 100.1* | 2.7 | -93.3 | 0.434 | 86.4
CCOc1ccccc1-c1nc(C(N)=O)c2[nH]c(=O)n(-c3cccc(C)c3)c2n1 | 65.8 | 64.3* | -4.1 | -28.6 | -0.913 | 74.7
COc1ccc(CC(=O)Nc2ccc3nc(SC)sc3c2)cc1OC | . | 4.2 | 3.9 | . | 0.0837 | .
c1ccc2sc(Nc3nc4cc5c(cc4s3)OCO5)nc2c1 | 52.4 | 90.0* | -2.6 | 3.7 | 0.155 | 74.8
CCOC(=O)N1CCN(C2=Nc3cccc4cccc2c34)CC1 | 72.9 | 15.3 | 2.9 | . | . | 70.8
Oc1ccc2ccccc2c1C=NC1CCCCC1 | . | 62.1* | -2.7 | . | -0.406 | .
CC(C)Cn1c(=O)c2ccccc2n2c(SCC(=O)N3c4ccccc4CC3C)nnc12 (stereo unspecified) | 88.1 | 71.8* | 6.9 | 18.9 | -0.369 | 87.1
COC(=O)c1ccc(CSc2nc3ccc(C)cc3[nH]2)o1 | 83.3 | 87.1* | 0.6 | . | 0.0744 | 79.3
O=C(C1CCN(c2nnc(-n3cccc3)s2)CC1)N1CCOCC1 | 87.5 | -5.5 | -0.8 | 100.0* | . | 87.4
Cc1cc(=O)oc(C)c1C(=O)Nc1c(C)n(C)n(-c2ccccc2)c1=O | 98.3 | -4.1 | -0.1 | -16.3 | . | 102.3
Brc1ccc(C2=Nn3c(Cn4nnc5ccccc54)nnc3SC2)cc1 | . | . | 4.7 | . | . | .
O=C(CN1CCN(Cc2ccccc2)CC1)Nc1ccc2c(c1)CCC2 | . | 74.2* | -3.5 | 21.4 | -0.942 | .
COc1ccc(-c2cc(=O)[nH][nH]2)cc1OC | 103.3 | 84.4* | 14.2 | 0.0 | 0.917 | 91.1
SMILES | PTEN del growth | Lmaj promast | p97 inhibitor | INS promoter inh | ROMK primary | HCT116 bCat-KO
Cc1cc(C)c(S(=O)(=O)N2CCCOC2CNC(=O)C(=O)NCCCn2ccnc2)c(C)c1 (stereo unspecified) | 85.4 | 54.4* | 4.3 | -7.1 | 0.537 | 77.3
CCc1ccccc1NC(=O)CN(C)C(=O)Cn1ncc(Cl)c(Cl)c1=O | 1.8* | 43.9 | 1.4 | -222.6 | . | 1.8*
Cc1ccc(CNC(=O)C2CCN(S(=O)(=O)c3c(C)noc3/C=C/c3ccco3)CC2)cc1 | 73.8 | 92.6* | 7.7 | . | . | 70.3
CCCCNS(=O)(=O)c1ccc(NC(=O)C(Sc2ccccc2)c2ccccc2)cc1 (stereo unspecified) | 16.2 | 78.6* | 2.3 | -11.1 | -0.139 | 26.1
Cc1ccc(SCc2nc3ccccc3n2CC(=O)Nc2ccc(Cl)cc2)cc1 | 49.4 | 37.1 | 0.7 | . | -0.822 | 71.7
CCOC(=O)NNc1ccc2nonc2c1[N+](=O)[O-] | . | . | 20.9* | . | . | .
Cc1cc(-n2c(C)cc(C(=O)COc3ccc([N+](=O)[O-])cc3)c2C)no1 | . | -4.7 | 3.6 | . | 0.012 | .
CCC(=Cc1ccc(CC)cn1)CC | . | . | 8.9 | . | . | .
COc1ccc(/C=C/c2ccncc2)cc1 | 86.3 | 8.7 | 0.4 | 7.7 | . | 84.6
